Test results taken from PubChem BioAssay (NCATS).
Inconclusive results are not listed. Activity calls are given as the source filed them. Unless noted, the call rests on the fitted dose curve; in most records, active means well fitted curve in the direction sought with a large enough effect; inconclusive means small, poorly fitted or top-dose-only effect, or another doubt; inactive means no such curve, though single readings can be large; an effect the other way counts as inactive or inconclusive.

Columns and labels:
[1] = AP1 Signaling Pathway (AID 357; active means well fitted curve in either direction with a large enough effect, not every such curve was filed as active;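 further: ME-180 reporter cells stimulated with EGF at its EC50 level; on the % scale 0 is the no-effect control and ±100 the full control effect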); details: ME-180 AP-1-bla reporter, EGF-induced, beta-lactamase ratio, 5 h
Method in brief: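 In this screen, ME-180 cells in Opti-MEM with 0.5% dialyzed FBS received EC50 EGF and compound titrations for 5 h. AP-1 reporter beta-lactamase was detected via CCF4 ratio, giving AC50 for positive and negative modulators.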

[2] = target: Cytochrome P450 1A2 (Homo sapiens) (UniProt P05177); experiment: p450-cyp1a2 (AID 410; calls by dose curve; further: potency means the concentration at half of the fitted maximal effect;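 on activity change, negative = inhibition: -100% = full effect of reference inhibitor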); details: recombinant CYP1A2, luciferin-ME demethylation, luminescence; series mostly up to 57 µM
Method in brief: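 Read-out is luminescence from luciferin produced by CYP1A2 demethylation of Luciferin-ME (100uM, at Km). Detection reagent stopped the 60 min NADPH-dependent reaction; signals were normalized to 57 uM furafylline.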

[3] = NFAT Signaling Pathway (AID 444; active means well fitted curve in either direction with a large enough effect, not every such curve was filed as active;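 further: carbachol stimulus at about its EC50 of 1 µM final; on the % scale 0 is the no-effect control and ±100 the full control effect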); details: Jurkat NFAT-bla M1, carbachol, beta-lactamase ratio, 5 h; at 38 µM (top of the series)
Method in brief: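 Jurkat cells with NFAT-driven β-lactamase reporter and co-expressed M1 receptor, stimulated with carbachol (final 1 uM, ~EC50), compound titration, 5 h at 37 °C. CCF4 loaded 1 h at RT; 460/530 nm ratio gave %activity and AC50.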

[4] = Stat Signaling Pathway (AID 446; active means well fitted curve in either direction with a large enough effect, not every such curve was filed as active;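 further: ME-180 cervical cancer cells given 40 pM IL-6 alongside compound; SIE-controlled beta-lactamase reporter measured as 460/530 nm FRET emission ratio; on the % scale 0 is the no-effect control and ±100 the full control effect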); details: ME-180 (cervical carcinoma) SIE beta-lactamase reporter, IL-6 stimulated, 5 h
Method in brief: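 Overnight-plated ME-180 cells bearing a STAT Inducible Element beta-lactamase reporter; 5 h co-exposure to compound and 40 pM IL-6; values normalized to 300 pM IL-6 and 125 nM JAK inhibitor controls.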

[5] = target: 3',5'-cyclic-AMP phosphodiesterase 4B (Homo sapiens) (UniProt Q07343); experiment: qHTS Assay for Inhibitors of PDE-IV (AID 607; active means well fitted activation curve with a large enough effect in the main read-out, with a control signal flat, not every such curve was filed as active; further: % of control where 0% means no effect); details: HEK293 ACTOne CNG channel cells, membrane potential fluorescence; series mostly up to 22.9 µM
Method in brief: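 Live HEK293 cells with a modified cyclic nucleotide-gated (CNG) channel report intracellular cAMP via membrane-potential dye fluorescence (ex 535/em 590 nm). Endogenous PDE-IV was targeted. Compounds were tested at up to 22.9 uM final; RO 20-1724 100 uM served as control.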

[6] = target: Pyruvate kinase (Leishmania mexicana) (UniProt Q27686); experiment: qHTS Validation Assay for Inhibitors of Leishmania Mexicana Pyruvate Kinase (AID 945);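 further: 0% = DMSO only neutral control wells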; details: purified L. mexicana pyruvate kinase, enzyme activity, E451W mutant enzyme; series mostly up to 57.5 µM
Method in brief: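 The enzyme is a highly purified E451W mutant of LmPYK used at 0.2 nM. It converts 0.5 mM PEP and 0.1 mM ADP over 1 h at room temperature; product ATP is quantified by luciferase luminescence relative to DMSO controls.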

[7] = target: Pyruvate kinase PKM (Homo sapiens) (UniProt P14618); experiment: qHTS Assay for Activators of Human Muscle Pyruvate Kinase (AID 954; active means well fitted curve in the direction sought with a large enough effect, not every such curve was filed as active;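 further: 0% = uninhibited enzyme and -100% = no enzyme or full thiadiazolimine inhibition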); details: purified human muscle pyruvate kinase, luciferase-coupled luminescence, 1 h; series mostly up to 57.5 µM
Method in brief: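 Screening used highly purified human pyruvate kinase M2 under submaximal activity, with PEP at its Km and ADP below Km. After an hour at room temperature, ATP was read by luciferase luminescence.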

[8] = target: Alpha-galactosidase A (Homo sapiens) (UniProt P06280); experiment: Counterscreen for Glucocerebrosidase Inhibitors: qHTS Assay for Human alpha-Galactosidase at pH 4.5 (AID 992); details: purified enzyme, fluorogenic substrate; series mostly up to 76.9 µM; further: 0% is about no effect
Method in brief: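 Each compound is preincubated briefly with 2 nM enzyme before substrate addition (80 uM); plates then sit 20 min at ambient temperature, are quenched with 1M NaOH/1M glycine, and read fluorometrically.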

[9] = target: alpha-glucosidase (Oryza sativa, rice) (UniProt Q653V4); experiment: Counterscreen for Glucocerebrosidase Inhibitors: qHTS Assay for Rice alpha-Glucosidase at pH 5.0 (AID 997); details: rice alpha-glucosidase enzyme activity; series mostly up to 76.9 µM;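 further: 0% = full activity with enzyme and -100% = basal without enzyme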
Method in brief: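 Endpoint fluorogenic assay at pH 5.0: compounds (0.7 nM to 77 uM) titrated against 4 nM rice enzyme and 400 uM 4-MU-alpha-glucoside for 20 min at room temperature; NaOH/glycine stop, read ex 365/em 440 nm, Hill-fitted AC50.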

[10] = qHTS Assay for Lipid Storage Modulators (AID 1519; calls by dose curve); details: Drosophila S3 cells, BODIPY lipid droplet/cell ratio, laser cytometry, cells loaded with oleic acid
Method in brief: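 Cells seeded at 5,000 per well were treated with compounds over a concentration series and loaded with oleic acid (400 uM, as added). Lipid droplet fluorescence (488 nm excitation, 500-530 nm channel) was read by laser-scanning cytometry and normalized to 20 uM Triacsin C.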

[11] = target: DNA dC->dU-editing enzyme APOBEC-3G (Homo sapiens) (UniProt Q9HC16); experiment: qHTS for inhibitors of Vif-A3G interactions: Validation (AID 588379); details: Vif-A3G protein interaction assay; series mostly up to 46.1 µM; further: 0% is about no effect
Method in brief: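 Yellow fluorescence (Ex 488, Em 500-530) of Vif-coexpressing HeLa A3G-eYFP cells, scanned by Acumen cytometer, reports blocked A3G degradation. Cells plated at 700/well overnight at 37 deg C before compound addition, then a further overnight compound incubation at 37 deg C.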

[12] = system: Zika virus NS2B-NS3 protease; experiment: Primary screen GU AMC qHTS for Zika virus inhibitors (AID 1347154); details: Zika NS2B-NS3 unlinked protease, AMC fluorogenic substrate; series mostly up to 54.1 µM;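 further: 0% = no-inhibitor control and -100% = no-enzyme control; nearly all actives have a fitted effect of over 70% in size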
Method in brief: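 Unlinked Zika NS2B hydrophilic domain–NS3 protease complex at 25 nM in 10 mM Tris-HCl pH 8.0, 0.01% Tween 20, with an AMC peptide substrate. Fluorescence change (340/450 nm) over 15 min at room temperature, normalized to controls, fitted to 4-parameter Hill.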

[13] = Primary qHTS for small molecule stabilizers of the endoplasmic reticulum resident proteome: Secreted ER Calcium Modulated Protein (SERCaMP) assay (AID 1508630); details: SH-SY5Y GLuc-SERCaMP (Gaussia luciferase released on ER calcium loss) secretion, thapsigargin, luminescence; series mostly up to 38.4 µM; further: on the % scale 0 is the no-effect control and ±100 the full control effect
Method in brief: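 The SH-SY5Y reporter protocol was run at 3 concentrations up to 38.3 uM (primary) or 11 concentrations (follow-up): 16 h compound, 100 nM thapsigargin for 4 h, then extracellular luciferase luminescence.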

[14] = target: Glucocorticoid receptor (Homo sapiens) (UniProt P04150); experiment: GR-GFP Redistribution (AID 450;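 active means compounds whose dose series gives a full or clear partial fitted curve of increased nuclear translocation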; further: potency means the concentration at half of the fitted maximal effect); details: U2OS GR-GFP nuclear translocation, laser cytometry, 2 h
[15] = target: Glucocorticoid receptor (Homo sapiens) (UniProt P04150); experiment: GR-EFC Redistribution (AID 451; calls by dose curve; further: potency means the concentration at half of the fitted maximal effect); details: CHO-K1 GR-EFC translocation, beta-gal luminescence, 2 h
Method in brief: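 CHO-K1 cells expressing nuclear EA and GR-ED fragments of b-gal; compounds titrated up to 46 uM final, 2 h at 37 C. GR nuclear translocation read as complemented b-gal luminescence after 1 h RT detection.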

[16] = target: Mitogen-activated protein kinase 10 (Mus musculus) (UniProt Q61831); experiment: JNK3 AlphaScreen Assay (AID 530; active means well fitted curve in either direction with a large enough effect, not every such curve was filed as active); details: JNK3 lysate, c-Jun phosphorylation; series mostly up to 57.1 µM
Method in brief: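 HepG2 lysate (IL-1b/TNFa pre-activated) + biotin-GST-cJun 1-79 + anti-pSer73 cJun; cpd titration, 15 min RT; ATP 10 uM start; Tris pH 7.6, MgCl2, DTT, vanadate; beads in EDTA buffer; AlphaScreen.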

[17] = target: Cytochrome P450 3A4 (Homo sapiens) (UniProt P08684); experiment: qHTS Assay for Activators of Cytochrome P450 3A4 (AID 885); details: recombinant CYP3A4, Luciferin-PPXE luminescence, 60 min; series mostly up to 57.1 µM; further: nearly all actives have a fitted effect of over 65% in size
Method in brief: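 Using 20nM recombinant human CYP3A4 in potassium phosphate (200mM), substrate Luciferin-PPXE at 25uM, luminescent luciferin detection followed a 60-min RT NADPH reaction; data scaled to 57 uM ketoconazole.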

[18] = target: Cytochrome P450 2C19 (Homo sapiens) (UniProt P33261); experiment: qHTS Assay for Inhibitors and Substrates of Cytochrome P450 2C19 (AID 899); details: recombinant CYP2C19, luciferin-H EGE luminescence; series mostly up to 57.1 µM; further: potency means the concentration at half of the fitted maximal effect; nearly all actives have a fitted effect of over 60% in size
Method in brief: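 Luminescent read-out of luciferin formed from Luciferin-H EGE (10uM, equal to KM). Enzyme 5nM in 50mM KPO4; compound added, 10 min at 37C, then NADPH regenerating system for 60 min at 37C. Full inhibition defined by 57uM ketoconazole.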

[19] = target: Ubiquitin carboxyl-terminal hydrolase 1 (Homo sapiens) (UniProt O94782); experiment: Inhibitors of USP1/UAF1: Pilot qHTS (AID 504865); details: purified USP1/UAF1, Ub-rhodamine cleavage fluorescence; series mostly up to 114 µM;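 further: rhodamine fluorescence freed from ubiquitin-rhodamine substrate followed over time; top concentration of the series differs between compounds; on the % scale 0 is the no-effect control and ±100 the full control effect; nearly all actives have a fitted effect of over 35% in size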
Method in brief: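 1nM USP1/UAF1 + cpd, 15 min RT; start w/ Ub-Rho 150nM final; kinetic FL 480/540 nm, 6 reads q60 s. Buffer 50mM HEPES pH 7.8, 0.5mM EDTA, 1mM TCEP, 0.01% Tween-20, 0.1 mg/ml BSA.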

[20] = measured here: cell count channel max response
[21] = measured here: lipid channel max response

Chain of Glucocorticoid receptor (Homo sapiens) (P04150 whole entry, looked up, the tested form may be a part): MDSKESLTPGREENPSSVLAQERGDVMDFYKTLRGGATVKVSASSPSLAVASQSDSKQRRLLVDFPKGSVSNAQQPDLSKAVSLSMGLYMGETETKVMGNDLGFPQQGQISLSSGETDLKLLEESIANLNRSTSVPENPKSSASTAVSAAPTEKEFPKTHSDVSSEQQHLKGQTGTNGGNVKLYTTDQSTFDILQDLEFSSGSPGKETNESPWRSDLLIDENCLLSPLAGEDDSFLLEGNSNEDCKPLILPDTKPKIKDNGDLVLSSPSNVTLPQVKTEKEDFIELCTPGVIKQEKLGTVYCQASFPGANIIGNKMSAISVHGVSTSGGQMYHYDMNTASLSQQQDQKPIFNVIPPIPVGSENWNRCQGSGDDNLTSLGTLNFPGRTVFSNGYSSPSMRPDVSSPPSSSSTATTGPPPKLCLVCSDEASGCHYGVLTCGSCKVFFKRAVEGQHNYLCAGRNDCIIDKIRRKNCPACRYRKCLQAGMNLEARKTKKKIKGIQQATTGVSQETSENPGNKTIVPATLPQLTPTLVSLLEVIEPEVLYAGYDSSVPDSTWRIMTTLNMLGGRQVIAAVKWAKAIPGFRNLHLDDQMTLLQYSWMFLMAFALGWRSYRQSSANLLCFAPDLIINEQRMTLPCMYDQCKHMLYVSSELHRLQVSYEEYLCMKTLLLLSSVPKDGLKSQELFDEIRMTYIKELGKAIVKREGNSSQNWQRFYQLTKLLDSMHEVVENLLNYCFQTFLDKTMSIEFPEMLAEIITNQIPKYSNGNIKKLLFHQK
Chain of DNA dC->dU-editing enzyme APOBEC-3G (Homo sapiens) (Q9HC16 whole entry, looked up): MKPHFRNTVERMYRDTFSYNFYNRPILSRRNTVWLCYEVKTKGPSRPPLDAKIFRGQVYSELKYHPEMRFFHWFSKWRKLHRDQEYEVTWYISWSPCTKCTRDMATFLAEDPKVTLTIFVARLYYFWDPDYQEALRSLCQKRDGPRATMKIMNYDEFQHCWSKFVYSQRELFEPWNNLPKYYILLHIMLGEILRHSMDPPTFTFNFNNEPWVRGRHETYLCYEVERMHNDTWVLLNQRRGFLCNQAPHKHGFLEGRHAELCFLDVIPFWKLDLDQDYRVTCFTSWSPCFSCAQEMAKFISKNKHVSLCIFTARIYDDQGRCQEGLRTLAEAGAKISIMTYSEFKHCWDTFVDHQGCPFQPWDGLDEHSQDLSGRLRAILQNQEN
Chain of Cytochrome P450 1A2 (Homo sapiens) (P05177 whole entry, looked up): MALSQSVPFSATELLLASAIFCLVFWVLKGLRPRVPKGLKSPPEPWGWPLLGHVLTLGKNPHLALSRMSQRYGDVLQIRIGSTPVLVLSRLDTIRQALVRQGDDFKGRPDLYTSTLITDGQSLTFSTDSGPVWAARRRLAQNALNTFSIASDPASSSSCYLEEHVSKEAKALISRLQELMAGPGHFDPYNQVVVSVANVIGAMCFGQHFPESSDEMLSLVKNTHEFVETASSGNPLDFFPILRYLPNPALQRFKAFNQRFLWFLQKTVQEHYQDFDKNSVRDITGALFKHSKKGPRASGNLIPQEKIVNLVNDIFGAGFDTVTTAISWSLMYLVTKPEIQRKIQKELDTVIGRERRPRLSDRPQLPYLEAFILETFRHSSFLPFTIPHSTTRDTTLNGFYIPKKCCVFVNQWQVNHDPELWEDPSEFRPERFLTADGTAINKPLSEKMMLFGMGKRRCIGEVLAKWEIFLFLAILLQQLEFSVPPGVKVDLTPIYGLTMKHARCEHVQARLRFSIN
Chain of 3',5'-cyclic-AMP phosphodiesterase 4B (Homo sapiens) (Q07343 whole entry, looked up): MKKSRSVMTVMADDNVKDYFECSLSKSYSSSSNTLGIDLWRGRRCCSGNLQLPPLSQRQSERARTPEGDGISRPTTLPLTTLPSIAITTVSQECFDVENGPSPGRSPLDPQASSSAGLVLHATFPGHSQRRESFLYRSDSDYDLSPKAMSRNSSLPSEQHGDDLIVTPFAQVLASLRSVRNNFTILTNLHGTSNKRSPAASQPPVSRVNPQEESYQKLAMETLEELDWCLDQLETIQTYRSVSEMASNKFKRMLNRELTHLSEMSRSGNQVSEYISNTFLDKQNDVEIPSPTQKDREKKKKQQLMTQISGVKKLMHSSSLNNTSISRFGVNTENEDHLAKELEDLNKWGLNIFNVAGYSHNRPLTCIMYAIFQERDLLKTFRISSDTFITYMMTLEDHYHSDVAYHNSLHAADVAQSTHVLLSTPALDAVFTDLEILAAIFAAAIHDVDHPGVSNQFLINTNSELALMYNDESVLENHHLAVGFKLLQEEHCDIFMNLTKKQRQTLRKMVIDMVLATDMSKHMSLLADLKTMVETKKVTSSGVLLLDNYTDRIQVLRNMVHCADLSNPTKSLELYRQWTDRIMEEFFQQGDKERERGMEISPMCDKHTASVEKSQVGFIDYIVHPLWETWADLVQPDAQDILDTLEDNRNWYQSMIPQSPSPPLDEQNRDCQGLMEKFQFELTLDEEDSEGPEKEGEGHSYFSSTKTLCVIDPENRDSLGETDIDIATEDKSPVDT
Chain of Ubiquitin carboxyl-terminal hydrolase 1 (Homo sapiens) (O94782 whole entry, looked up): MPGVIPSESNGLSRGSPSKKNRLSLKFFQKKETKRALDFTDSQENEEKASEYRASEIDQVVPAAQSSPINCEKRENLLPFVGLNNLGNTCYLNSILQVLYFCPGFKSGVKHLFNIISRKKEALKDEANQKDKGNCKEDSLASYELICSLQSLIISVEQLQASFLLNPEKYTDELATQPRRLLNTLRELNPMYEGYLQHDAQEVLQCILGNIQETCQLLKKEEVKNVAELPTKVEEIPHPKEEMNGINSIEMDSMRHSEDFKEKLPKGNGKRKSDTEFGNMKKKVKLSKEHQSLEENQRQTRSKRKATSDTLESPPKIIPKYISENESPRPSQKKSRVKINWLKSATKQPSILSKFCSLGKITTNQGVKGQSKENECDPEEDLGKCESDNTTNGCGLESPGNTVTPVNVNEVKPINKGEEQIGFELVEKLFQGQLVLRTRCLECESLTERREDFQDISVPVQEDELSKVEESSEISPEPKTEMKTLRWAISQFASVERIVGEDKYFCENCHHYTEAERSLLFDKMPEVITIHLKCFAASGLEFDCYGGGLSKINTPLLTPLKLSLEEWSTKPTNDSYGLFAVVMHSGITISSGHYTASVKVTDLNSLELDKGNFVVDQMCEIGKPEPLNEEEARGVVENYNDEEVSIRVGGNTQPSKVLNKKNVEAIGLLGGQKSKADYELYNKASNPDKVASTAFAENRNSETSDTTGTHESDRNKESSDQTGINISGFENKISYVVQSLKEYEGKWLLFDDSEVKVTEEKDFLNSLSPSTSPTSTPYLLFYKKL
Chain of Pyruvate kinase PKM (Homo sapiens) (P14618 whole entry, looked up): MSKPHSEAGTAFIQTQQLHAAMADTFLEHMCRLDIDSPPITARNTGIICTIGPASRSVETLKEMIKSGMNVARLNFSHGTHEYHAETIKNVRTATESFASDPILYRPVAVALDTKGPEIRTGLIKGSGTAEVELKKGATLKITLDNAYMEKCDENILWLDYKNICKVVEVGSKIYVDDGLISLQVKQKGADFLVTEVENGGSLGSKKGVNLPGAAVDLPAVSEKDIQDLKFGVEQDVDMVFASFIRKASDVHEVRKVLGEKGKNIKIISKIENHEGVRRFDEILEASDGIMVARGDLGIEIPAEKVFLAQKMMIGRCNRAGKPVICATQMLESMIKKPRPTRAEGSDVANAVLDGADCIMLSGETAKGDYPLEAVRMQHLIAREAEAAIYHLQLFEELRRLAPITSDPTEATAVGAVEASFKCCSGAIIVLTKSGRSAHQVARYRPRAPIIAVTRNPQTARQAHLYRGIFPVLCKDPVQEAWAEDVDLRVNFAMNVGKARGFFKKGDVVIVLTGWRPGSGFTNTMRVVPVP
Chain of Pyruvate kinase (Leishmania mexicana) (Q27686 2-499 E452W): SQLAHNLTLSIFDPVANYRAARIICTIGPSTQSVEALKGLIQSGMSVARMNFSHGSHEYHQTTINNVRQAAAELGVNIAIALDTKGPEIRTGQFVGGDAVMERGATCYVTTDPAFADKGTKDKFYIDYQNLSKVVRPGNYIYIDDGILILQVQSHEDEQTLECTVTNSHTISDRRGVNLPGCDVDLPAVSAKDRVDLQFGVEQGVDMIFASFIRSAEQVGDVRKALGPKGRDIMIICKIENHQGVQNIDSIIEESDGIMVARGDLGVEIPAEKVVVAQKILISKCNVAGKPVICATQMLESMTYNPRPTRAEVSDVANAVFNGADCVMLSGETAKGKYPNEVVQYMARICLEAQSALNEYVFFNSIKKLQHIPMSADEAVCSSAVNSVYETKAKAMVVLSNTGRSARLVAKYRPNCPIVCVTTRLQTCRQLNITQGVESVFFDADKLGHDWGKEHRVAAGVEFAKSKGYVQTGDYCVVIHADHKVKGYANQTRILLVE
Chain of Cytochrome P450 3A4 (Homo sapiens) (P08684 whole entry, looked up): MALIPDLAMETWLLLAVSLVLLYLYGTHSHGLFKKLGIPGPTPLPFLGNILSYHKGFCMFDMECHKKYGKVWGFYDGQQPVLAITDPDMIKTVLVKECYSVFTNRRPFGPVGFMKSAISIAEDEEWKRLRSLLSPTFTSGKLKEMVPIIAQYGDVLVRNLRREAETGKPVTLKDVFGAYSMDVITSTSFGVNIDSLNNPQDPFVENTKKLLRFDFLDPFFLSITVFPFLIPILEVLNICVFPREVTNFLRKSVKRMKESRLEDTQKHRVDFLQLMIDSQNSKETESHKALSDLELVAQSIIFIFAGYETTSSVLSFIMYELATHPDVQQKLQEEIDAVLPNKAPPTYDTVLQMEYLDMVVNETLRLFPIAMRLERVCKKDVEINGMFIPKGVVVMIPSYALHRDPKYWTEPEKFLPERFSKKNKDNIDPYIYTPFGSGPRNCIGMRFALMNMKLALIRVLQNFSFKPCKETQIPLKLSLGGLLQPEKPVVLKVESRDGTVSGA

C[C@@H]1C[C@@H]2[C@H]3CCC4=CC(=O)C=C[C@]4(C)[C@]3(F)[C@@H](O)C[C@@]2(C)[C@@]1(O)C(=O)CO
inactive: activity change, negative = inhibition ([1]; at 38 µM (top of the series)) -8.71% | Potency [2] | activity change, negative = inhibition [3] 7.2% | activity, negative = inhibition ([4]; at 38 µM (top of the series)) -19.7% | Potency [5] | Potency [6] | outcome [7] | outcome [8] | outcome [9] | activity change, negative = inhibition ([10]; at 57.5 µM (top of the series)) -3.85% | Potency [11] | Potency [12] | Potency [13]
2.65%: max response [10, 21]
8.23%: max response [10, 20]

CC[N+](C)(CC)CCC[n+]1c(-c2ccccc2)c2cc(N)ccc2c2ccc(N)cc21
active: Potency [2] 12.6 µM | Potency [18] 1.58 µM
-3.68%: max response [10, 21]
-4.14%: max response [10, 20]
inactive: activity change, negative = inhibition ([1]; at 17.2 µM (top of the series)) 5.27% | activity, negative = inhibition ([4]; at 17.2 µM (top of the series)) -13.1% | Potency [14] > 20.6 µM | Potency [15] > 20.6 µM | Potency [16] | Potency [5] | Potency [17] | activity change, negative = inhibition ([10]; at 25.7 µM (top of the series)) 0.117% | Potency [12] | Potency [13]

N[C@@]1(C(=O)O)CN[C@H](C(=O)O)C1
0.388%: max response [10, 20]
inactive: Potency [14] > 46 µM | Potency [15] > 46 µM | Potency [16] | Potency [5] | activity change, negative = inhibition ([10]; at 57.5 µM (top of the series)) -1.74% | Potency [19] | Potency [11] | Potency [12] | Potency [13]
-1.87%: max response [10, 21]
active: Potency [2] 31.6 µM

N[C@H](CCC(=O)NCC(=O)O)C(=O)O
3.09%: max response [10, 21]
4.97%: max response [10, 20]
inactive: Potency [2] | Potency [14] > 46 µM | Potency [15] > 46 µM | Potency [16] | Potency [5] | activity change, negative = inhibition ([10]; at 57.5 µM (top of the series)) -2.27% | Potency [19] | Potency [11] | Potency [12] | Potency [13]
